For 1 sequence, binding signal results are on record in article PMC7862700, “An all-to-all approach to the identification of sequence-specific readers for epigenetic DNA modifications on cytosine”.

Experiment in all cases: DAPPL (digital affinity profiling via proximity ligation, sequencing); 10 mM Tris-HCl pH 7.5, 50 mM NaCl, 1 mM DTT, 4% glycerol, room temperature, 30 min; GST-TFs on glutathione beads, 16-mer random dsDNA library, 0.1% formaldehyde crosslink after washing; high values mean tight binding
The target in assay [1] is T1, FEV (Homo sapiens, UniProt Q99581 1-238).
T1 sequence: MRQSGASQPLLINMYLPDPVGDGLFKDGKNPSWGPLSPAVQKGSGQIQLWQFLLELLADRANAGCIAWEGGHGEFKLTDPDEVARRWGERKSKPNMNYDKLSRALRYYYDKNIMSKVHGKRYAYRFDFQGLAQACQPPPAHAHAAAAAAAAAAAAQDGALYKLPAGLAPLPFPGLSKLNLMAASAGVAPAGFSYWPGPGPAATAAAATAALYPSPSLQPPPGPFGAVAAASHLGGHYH
As to conditions: protein: recombinant; tags: N-terminal GST; dsDNA, one strand shown. The method, boiled down:
(§1)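 Binding signal is each hexamer's read frequency for a factor divided by its frequency in the tag-only sample. The factors were GST-fused human transcription factors from yeast, captured on glutathione beads, DNA-barcoded and pooled with that sample. Pools were incubated with 200 nmole of a random double-stranded 16-mer DNA library in Tris/NaCl/DTT/glycerol buffer at room temperature for 30 min, then washed, crosslinked with 0.1% formaldehyde, proximity-ligated with BsaI/T4 ligase (1 h, 37 °C), PCR-amplified and sequenced on an Illumina NextSeq500.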

Assay [2] has as its target ETV5 (Homo sapiens, UniProt P41161 1-510). As to conditions: protein: recombinant; tags: N-terminal GST; dsDNA, one strand shown. An outline of the steps:
as §1

In assay [3] the target is HSF1 (Homo sapiens, UniProt Q00613 1-529). As to conditions: protein: recombinant; tags: N-terminal GST; chain copies: 3; dsDNA, one strand shown. An outline of the steps:
as §1

Assay [4] concerns the target T2, SPIC (Homo sapiens, UniProt Q8N5J4 1-248).
T2 sequence: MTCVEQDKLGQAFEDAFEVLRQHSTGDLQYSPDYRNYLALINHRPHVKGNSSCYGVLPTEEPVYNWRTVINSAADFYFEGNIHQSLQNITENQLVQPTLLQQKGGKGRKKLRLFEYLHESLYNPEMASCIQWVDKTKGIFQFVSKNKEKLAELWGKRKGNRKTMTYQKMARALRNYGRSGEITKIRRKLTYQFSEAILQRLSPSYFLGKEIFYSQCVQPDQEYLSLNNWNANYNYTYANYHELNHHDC
As to conditions: protein: recombinant; tags: N-terminal GST; dsDNA, one strand shown. The method, boiled down: as §1

The target in assay [5] is ELF4 (Homo sapiens, UniProt Q99607 1-663). As to conditions: protein: recombinant; tags: N-terminal GST; dsDNA, one strand shown. The method, boiled down: as §1
Assay [6] addresses T3, ELK4 (Homo sapiens, UniProt P28324-2 1-405).
T3 sequence: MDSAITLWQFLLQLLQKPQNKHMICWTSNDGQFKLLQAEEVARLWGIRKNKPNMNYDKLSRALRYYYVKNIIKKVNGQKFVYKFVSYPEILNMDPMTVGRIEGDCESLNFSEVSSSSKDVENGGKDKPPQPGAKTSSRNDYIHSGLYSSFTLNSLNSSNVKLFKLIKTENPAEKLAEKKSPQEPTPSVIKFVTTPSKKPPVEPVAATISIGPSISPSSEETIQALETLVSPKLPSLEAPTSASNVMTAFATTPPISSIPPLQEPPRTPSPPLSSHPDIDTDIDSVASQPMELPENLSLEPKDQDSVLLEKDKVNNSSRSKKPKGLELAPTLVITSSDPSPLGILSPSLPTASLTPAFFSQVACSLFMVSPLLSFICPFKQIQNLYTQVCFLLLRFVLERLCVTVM
As to conditions: protein: recombinant; tags: N-terminal GST; dsDNA, one strand shown. An outline of the steps: as §1

Assay [7] has as its target T4, ETV2 (Homo sapiens, UniProt O00321 1-342).
T4 sequence: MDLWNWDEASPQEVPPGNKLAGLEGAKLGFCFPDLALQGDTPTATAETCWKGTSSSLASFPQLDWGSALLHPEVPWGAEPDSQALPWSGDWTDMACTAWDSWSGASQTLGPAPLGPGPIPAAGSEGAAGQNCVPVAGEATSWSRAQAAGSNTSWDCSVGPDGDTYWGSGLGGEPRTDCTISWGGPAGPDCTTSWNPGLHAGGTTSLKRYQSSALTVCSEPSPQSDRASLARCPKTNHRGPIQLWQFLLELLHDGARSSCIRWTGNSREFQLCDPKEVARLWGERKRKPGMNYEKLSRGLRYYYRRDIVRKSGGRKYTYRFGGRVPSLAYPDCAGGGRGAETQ
As to conditions: protein: recombinant; tags: N-terminal GST; dsDNA, one strand shown. The method, boiled down:
as §1

The target in assay [8] is T5, ELF3 (Homo sapiens, UniProt P78545 1-371).
T5 sequence: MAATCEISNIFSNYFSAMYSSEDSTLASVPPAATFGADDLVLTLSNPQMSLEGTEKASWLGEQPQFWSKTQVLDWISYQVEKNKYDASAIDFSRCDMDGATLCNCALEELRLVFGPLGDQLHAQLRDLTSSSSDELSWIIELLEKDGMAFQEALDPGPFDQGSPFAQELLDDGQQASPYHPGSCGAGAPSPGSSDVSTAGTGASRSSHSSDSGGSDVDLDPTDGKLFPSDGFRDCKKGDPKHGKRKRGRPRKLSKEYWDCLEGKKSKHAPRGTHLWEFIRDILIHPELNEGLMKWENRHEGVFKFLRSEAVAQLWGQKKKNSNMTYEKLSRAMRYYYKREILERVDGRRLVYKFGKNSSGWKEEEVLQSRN
As to conditions: protein: recombinant; tags: N-terminal GST; dsDNA, one strand shown. An outline of the steps:
as §1

Assay [9] addresses CRX (Homo sapiens, UniProt O43186 1-299). As to conditions: protein: recombinant; tags: N-terminal GST; dsDNA, one strand shown. An outline of the steps:
as §1

Assay [10] deals with ETV1 (Homo sapiens, UniProt P50549 1-477). As to conditions: protein: recombinant; tags: N-terminal GST; dsDNA, one strand shown. The method, boiled down: as §1
Assay [11] has as its target T6, ERF (Homo sapiens, UniProt P50548 1-548).
T6 sequence: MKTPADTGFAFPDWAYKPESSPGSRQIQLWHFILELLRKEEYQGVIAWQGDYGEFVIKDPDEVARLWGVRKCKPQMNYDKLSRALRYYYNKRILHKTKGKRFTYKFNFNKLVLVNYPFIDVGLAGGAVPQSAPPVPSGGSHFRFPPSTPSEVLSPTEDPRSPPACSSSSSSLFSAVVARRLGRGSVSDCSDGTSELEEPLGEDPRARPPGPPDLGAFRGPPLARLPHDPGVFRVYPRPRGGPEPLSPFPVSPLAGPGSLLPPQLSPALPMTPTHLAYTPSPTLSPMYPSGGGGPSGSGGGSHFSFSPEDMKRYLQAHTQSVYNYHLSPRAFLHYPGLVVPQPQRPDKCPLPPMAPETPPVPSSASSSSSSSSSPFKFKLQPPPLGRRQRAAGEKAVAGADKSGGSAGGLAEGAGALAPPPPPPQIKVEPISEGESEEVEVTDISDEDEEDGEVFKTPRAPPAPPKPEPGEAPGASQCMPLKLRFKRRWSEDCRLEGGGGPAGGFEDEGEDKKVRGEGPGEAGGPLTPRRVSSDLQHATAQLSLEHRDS
As to conditions: protein: recombinant; tags: N-terminal GST; dsDNA, one strand shown. An outline of the steps: as §1

Assay [12] addresses T7, ETV3L (Homo sapiens, UniProt Q6ZN32 1-361).
T7 sequence: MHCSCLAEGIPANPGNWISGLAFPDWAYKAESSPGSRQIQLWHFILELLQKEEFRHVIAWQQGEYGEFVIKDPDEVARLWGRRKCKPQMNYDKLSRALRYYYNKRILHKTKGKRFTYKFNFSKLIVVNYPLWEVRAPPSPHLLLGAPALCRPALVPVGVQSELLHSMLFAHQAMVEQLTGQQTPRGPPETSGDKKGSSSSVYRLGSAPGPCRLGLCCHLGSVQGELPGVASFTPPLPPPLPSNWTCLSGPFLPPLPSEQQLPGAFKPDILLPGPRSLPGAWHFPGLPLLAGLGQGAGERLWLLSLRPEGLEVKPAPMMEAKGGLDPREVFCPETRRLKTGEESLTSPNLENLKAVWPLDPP
As to conditions: protein: recombinant; tags: N-terminal GST; dsDNA, one strand shown. An outline of the steps:
as §1

Assay [13] has as its target T8, ETS2 (Homo sapiens, UniProt P15036 1-469).
T8 sequence: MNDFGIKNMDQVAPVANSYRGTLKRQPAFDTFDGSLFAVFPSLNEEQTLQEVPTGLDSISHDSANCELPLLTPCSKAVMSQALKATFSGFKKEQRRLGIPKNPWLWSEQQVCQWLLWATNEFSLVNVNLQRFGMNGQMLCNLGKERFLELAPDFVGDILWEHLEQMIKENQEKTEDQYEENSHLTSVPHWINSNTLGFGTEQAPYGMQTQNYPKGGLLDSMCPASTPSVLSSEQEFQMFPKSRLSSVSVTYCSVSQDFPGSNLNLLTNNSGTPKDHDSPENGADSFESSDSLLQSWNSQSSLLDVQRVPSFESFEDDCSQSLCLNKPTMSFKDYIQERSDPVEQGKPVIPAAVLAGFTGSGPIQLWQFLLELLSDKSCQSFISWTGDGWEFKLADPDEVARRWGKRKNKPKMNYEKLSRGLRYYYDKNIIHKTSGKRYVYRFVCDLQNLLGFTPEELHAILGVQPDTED
As to conditions: protein: recombinant; tags: N-terminal GST; dsDNA, one strand shown. The method, boiled down:
as §1

Assay [14] concerns the target T9, SPDEF (Homo sapiens, UniProt O95238 1-335).
T9 sequence: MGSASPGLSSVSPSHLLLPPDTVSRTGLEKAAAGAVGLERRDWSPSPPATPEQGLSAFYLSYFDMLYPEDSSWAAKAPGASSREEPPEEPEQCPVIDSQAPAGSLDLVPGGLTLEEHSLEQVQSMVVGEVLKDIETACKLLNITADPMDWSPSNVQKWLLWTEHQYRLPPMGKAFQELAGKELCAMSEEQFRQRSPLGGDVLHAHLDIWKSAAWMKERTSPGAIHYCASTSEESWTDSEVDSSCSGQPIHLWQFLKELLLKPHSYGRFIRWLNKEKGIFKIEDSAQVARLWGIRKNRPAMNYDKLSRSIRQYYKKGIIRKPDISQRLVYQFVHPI
As to conditions: protein: recombinant; tags: N-terminal GST; dsDNA, one strand shown. An outline of the steps: as §1

Assay [15] addresses T10, ETV7 (Homo sapiens, UniProt Q9Y603 1-341).
T10 sequence: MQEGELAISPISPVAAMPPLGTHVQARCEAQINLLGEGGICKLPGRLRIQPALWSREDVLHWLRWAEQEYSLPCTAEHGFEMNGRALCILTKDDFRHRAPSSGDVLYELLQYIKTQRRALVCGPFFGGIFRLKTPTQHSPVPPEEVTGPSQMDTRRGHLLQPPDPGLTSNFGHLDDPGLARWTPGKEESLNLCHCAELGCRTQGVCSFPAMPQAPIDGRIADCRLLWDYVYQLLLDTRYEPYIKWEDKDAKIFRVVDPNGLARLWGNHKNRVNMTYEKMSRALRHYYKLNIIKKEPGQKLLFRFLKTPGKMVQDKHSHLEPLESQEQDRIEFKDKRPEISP
As to conditions: protein: recombinant; tags: N-terminal GST; dsDNA, one strand shown. The method, boiled down:
as §1

The target in assay [16] is T11, ELF5 (Homo sapiens, UniProt Q9UKW6-2 1-255).
T11 sequence: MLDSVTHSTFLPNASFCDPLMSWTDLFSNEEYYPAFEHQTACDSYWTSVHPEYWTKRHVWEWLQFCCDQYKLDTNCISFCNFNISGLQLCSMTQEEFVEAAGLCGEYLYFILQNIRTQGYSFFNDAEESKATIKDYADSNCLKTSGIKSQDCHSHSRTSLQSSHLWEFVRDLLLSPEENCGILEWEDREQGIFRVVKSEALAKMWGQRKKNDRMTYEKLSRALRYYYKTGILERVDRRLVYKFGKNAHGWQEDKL
As to conditions: protein: recombinant; tags: N-terminal GST; dsDNA, one strand shown. An outline of the steps: as §1

The target of assay [17] is T12, ETV3 (Homo sapiens, UniProt P41162-2 1-143).
T12 sequence: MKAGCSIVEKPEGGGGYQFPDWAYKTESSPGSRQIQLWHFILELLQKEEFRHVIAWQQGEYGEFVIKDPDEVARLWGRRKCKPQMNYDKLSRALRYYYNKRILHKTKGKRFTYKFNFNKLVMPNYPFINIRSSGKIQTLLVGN
As to conditions: protein: recombinant; tags: N-terminal GST; dsDNA, one strand shown. An outline of the steps: as §1

Assay [18] has as its target ETV6 (Homo sapiens, UniProt P41212 1-452). As to conditions: protein: recombinant; tags: N-terminal GST; dsDNA, one strand shown. The method, boiled down: as §1

Chain of CRX (O43186 whole entry): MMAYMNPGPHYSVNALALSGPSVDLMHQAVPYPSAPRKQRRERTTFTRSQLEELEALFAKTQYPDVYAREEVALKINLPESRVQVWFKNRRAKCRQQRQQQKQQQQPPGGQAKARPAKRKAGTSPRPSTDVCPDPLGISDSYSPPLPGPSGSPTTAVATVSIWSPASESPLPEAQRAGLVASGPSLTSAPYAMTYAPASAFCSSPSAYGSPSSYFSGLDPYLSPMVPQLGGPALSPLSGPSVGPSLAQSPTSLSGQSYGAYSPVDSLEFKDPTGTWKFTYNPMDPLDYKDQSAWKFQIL
Chain of ETV6 (P41212 whole entry): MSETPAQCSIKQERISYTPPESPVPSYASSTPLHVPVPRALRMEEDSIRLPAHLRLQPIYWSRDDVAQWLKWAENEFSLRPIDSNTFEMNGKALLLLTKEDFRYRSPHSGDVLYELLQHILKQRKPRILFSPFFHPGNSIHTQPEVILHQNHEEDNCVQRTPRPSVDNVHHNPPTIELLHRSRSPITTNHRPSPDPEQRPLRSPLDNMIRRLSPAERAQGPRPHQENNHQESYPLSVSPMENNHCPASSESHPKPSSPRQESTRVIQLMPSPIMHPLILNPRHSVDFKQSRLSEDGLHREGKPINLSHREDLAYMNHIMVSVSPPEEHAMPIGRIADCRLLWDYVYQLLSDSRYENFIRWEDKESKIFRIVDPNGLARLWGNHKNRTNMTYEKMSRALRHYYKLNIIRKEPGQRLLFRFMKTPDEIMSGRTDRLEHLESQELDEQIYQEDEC
Chain of ETV1 (P50549 whole entry): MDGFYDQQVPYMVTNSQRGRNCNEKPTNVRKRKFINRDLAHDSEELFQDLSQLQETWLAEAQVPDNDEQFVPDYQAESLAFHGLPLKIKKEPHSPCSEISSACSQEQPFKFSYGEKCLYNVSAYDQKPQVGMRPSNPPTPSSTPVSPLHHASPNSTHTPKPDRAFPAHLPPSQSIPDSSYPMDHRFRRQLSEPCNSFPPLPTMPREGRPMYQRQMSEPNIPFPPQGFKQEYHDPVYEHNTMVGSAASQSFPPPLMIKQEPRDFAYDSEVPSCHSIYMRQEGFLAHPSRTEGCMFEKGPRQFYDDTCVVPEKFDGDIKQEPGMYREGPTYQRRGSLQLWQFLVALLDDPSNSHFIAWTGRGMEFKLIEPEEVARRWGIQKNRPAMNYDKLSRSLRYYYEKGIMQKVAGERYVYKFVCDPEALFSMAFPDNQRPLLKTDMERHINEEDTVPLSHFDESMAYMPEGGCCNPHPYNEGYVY
Chain of ELF4 (Q99607 whole entry): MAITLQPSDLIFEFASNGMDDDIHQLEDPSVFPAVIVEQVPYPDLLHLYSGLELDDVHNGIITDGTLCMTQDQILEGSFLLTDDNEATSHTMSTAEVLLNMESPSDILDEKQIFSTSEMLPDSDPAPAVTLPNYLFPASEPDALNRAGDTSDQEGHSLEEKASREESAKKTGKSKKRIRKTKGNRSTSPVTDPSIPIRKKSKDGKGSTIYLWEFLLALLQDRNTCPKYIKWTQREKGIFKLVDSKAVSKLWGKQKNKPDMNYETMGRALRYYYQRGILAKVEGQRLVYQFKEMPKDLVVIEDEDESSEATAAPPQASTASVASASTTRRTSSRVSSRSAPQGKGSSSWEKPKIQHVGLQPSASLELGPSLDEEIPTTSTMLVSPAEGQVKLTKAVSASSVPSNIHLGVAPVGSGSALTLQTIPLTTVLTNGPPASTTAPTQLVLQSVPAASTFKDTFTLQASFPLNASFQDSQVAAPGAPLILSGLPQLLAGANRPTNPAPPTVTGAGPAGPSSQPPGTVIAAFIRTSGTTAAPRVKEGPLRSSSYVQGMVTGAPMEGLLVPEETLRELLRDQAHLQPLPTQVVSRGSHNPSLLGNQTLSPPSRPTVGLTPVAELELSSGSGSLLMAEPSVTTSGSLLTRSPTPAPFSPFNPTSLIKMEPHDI
Chain of HSF1 (Q00613 whole entry): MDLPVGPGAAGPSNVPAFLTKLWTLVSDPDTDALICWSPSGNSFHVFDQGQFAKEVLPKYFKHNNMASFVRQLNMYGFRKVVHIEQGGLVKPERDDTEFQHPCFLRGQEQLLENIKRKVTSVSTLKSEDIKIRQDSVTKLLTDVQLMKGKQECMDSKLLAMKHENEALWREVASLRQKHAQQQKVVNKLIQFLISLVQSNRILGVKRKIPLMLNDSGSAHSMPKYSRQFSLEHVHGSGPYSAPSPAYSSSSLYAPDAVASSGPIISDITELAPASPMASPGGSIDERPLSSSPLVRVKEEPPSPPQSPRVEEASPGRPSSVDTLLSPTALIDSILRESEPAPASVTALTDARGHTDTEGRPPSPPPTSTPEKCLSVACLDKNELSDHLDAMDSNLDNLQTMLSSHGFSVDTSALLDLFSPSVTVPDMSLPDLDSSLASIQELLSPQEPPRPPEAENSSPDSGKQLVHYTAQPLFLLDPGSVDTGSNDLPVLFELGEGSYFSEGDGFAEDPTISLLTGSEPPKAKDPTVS
Chain of ETV5 (P41161 whole entry): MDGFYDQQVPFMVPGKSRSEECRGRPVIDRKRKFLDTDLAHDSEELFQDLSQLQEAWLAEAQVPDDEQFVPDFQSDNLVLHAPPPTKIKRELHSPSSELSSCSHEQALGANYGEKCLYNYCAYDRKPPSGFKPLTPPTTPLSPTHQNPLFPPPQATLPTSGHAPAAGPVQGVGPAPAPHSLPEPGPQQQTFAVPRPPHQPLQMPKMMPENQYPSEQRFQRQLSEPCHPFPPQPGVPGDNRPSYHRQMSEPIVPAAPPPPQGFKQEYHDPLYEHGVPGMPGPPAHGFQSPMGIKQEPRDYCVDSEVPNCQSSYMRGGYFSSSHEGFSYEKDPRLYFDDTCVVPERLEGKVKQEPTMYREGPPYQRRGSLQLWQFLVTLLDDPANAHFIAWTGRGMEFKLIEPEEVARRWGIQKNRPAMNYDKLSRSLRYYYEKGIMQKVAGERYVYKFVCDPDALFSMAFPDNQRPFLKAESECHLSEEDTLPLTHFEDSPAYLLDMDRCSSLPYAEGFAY

For the sequence ATAGAA, the binding signal was 1.04 fold enrichment (6-mer frequency, TF over GST control) in assay [1]; 1.05 fold enrichment (6-mer frequency, TF over GST control) in assay [2]; 1.93 fold enrichment (6-mer frequency, TF over GST control) in assay [3]; 1.03 fold enrichment (6-mer frequency, TF over GST control) in assay [4]; 1.1 fold enrichment (6-mer frequency, TF over GST control) in assay [5]; 1.02 fold enrichment (6-mer frequency, TF over GST control) in assay [6]. The binding signal is 1.01 fold enrichment (6-mer frequency, TF over GST control) in assay [7]; 1 fold enrichment (6-mer frequency, TF over GST control) in assay [8]; 1.28 fold enrichment (6-mer frequency, TF over GST control) in [9]; 1.12 fold enrichment (6-mer frequency, TF over GST control) in assay [10]; 1.1 fold enrichment (6-mer frequency, TF over GST control) in assay [11]; 1.1 fold enrichment (6-mer frequency, TF over GST control) in assay [12]. Besides, the binding signal was 1.07 fold enrichment (6-mer frequency, TF over GST control) in assay [13]; 1.02 fold enrichment (6-mer frequency, TF over GST control) in assay [14]; 1.16 fold enrichment (6-mer frequency, TF over GST control) in assay [15]; 1.04 fold enrichment (6-mer frequency, TF over GST control) in assay [16]; 1.1 fold enrichment (6-mer frequency, TF over GST control) in assay [17]; 1.13 fold enrichment (6-mer frequency, TF over GST control) in [18].
